Laboratory results from the supplement of paper PMC3334620.
The full ranking holds about 33,000 sequences; the median of “E-score (-0.5 to 0.5)” is about -8e-05, and the highest 2% start at about 0.23. The sample holds the highest values, similar sequences and a random draw of the others, so the mix is not that of the screen.

molecular target: T1, Nrg2 (UniProt P38082); assay: PBM E-score (8-mer binding enrichment) (E-score (-0.5 to 0.5)); higher = stronger / more preferred TF binding; conditions: protein concentration: 100 nM; construct: GST-full length
T1 sequence: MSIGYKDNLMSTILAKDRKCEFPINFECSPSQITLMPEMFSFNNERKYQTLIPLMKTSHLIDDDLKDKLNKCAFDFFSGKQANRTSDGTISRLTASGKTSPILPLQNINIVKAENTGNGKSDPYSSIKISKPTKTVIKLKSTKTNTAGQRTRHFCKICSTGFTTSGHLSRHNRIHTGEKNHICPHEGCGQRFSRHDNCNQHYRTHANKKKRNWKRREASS
Procedure: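 Universal 'all 10-mer' protein binding microarrays (Agilent AMADID 015681) probed with GST-tagged S. cerevisiae TFs (full-length or DBD) made by in vitro transcription/translation (PURExpress), about 100-200 nM. Bound TF was detected with fluorescent anti-GST. Each ungapped 8-mer (which stands for itself and its reverse complement) is scored by the PBM enrichment score (E-score), a modified Wilcoxon-Mann-Whitney statistic from -0.5 to +0.5, computed with the Universal PBM Analysis Suite. Scale: above 0.35 generally sequence-specific binding.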

Sequence | PBM E-score
CCGAATTA | -0.00177
CGATCTCC | -0.0956
ATGGGTGC | -0.0107
AGTTGATC | 0.137
ATACCCTC | 0.0223
AGGTACTA | 0.0762
ACACTGCT | -0.0746
ATTTCTCA | 0.0394
ATACAAAC | 0.258
ATATGATA | 0.249
CGGCAGAA | 0.154
GAAACACC | 0.0146
CCTTGGAC | -0.165
ATCCTGAA | 0.125
TAGCGTGA | 0.0132
TCGACAGA | -0.105
ATATTATC | 0.0409
GCACTAGA | -0.0716
CGCAAAAA | 0.141
CGGACACG | -0.0788
ATATTAAA | 0.29
CTTAGAAC | 0.0319
CCTCTTTC | -0.184
ACCTGAGG | -0.134
AATTCAGG | 0.336

Sequence | PBM E-score
CTGCGCGA | -0.0667
GTGTATTA | 0.233
CTGATCTA | 0.00323
AAGGGTCG | 0.132
TAAAATGA | 0.254
GATATATC | 0.0168
ATTTCGAG | 0.14
ATACAGGA | -0.00019
AAAGGGCG | 0.0812
AGCTACTA | 0.0519
CCGCGATA | 0.117
CAGCGCGC | 0.21
ACGAACCC | -0.00702
ATTTTGAG | 0.0761
CCTGATAC | 0.229
AGGGACCA | 0.35
GGTCTCGA | 0.0782
AGTCCCTA | 0.0553
ATTGTGCA | 0.0869
CCCTGGAG | 0.05
CACAGACA | 0.118
GCTACGCA | -0.108
AATCCCCT | 0.0153
CATGTTGC | -0.0978
AAGACAAG | -0.0376

Sequence | PBM E-score
CAGTTTTC | 0.17
GGCCCTGA | 0.24
CGGCCCCA | -0.253
AAAATGCG | 0.0104
ATTTACTA | 0.0988
AACGGCGT | -0.11
ATATATTG | -0.0404
GTCCAGTA | -0.0597
ATTGAGAG | 0.0708
GGAGACCC | 0.076
GAGTATCA | 0.00367
CCTACGCA | -0.133
ATATTAAG | 0.0738
ACTTCCTG | 0.0859
GCTCGACC | -0.0125
GATTATAC | 0.235
CGATATAC | 0.113
AGTATACG | 0.0367
AATTGCAA | 0.0259
TATATATA | 0.269
GCTAAGAA | -0.103
ATTTGTTA | 0.113
CCGAACCA | -0.00203
ACCCCTGC | 0.066
ATTGATAG | -0.0275

Sequence | PBM E-score
GGATAGTA | 0.177
AGCGCACT | -0.0126
CCCACAAA | 0.247
CCCGCCAA | -0.175
AAATCCAG | 0.196
ACGAAACA | 0.0539
TAAGCAAA | 0.0437
CCCTGCAA | 0.162
AGGGTCAT | 0.132
ATGTAGTA | 0.154
TAAATGCA | 0.275
CCCTGAAG | 0.208
AATTCTCC | 0.118
AACCGCGG | 0.182
ACCCGCGC | 0.229
ACTCGCCT | 0.063
GACCCATA | 0.118
CCAGGGAC | 0.366
CGAAATCA | 0.244
GAGTTTCA | 0.00699
AGAAGTAC | -0.0369
AAGATCGT | 0.0712
GGACCACC | 0.0365
TCCACCGA | -0.0753
CTCCCAAC | -0.0556

Sequence | PBM E-score
CAACCCTA | 0.0574
TTAATTAA | 0.198
ACCTGAGC | 0.0385
TGCATGCA | 0.233
TATCCCAA | -0.005
ATGCCCAT | -0.093
ATTTATCG | 0.0781
CTCACGCA | 0.353
GAACTAGA | 0.0203
AATTGCTA | 0.0948
CACAGCCA | -0.0609
AAGGGTAC | 0.165
AAGGCGGG | -0.208
ACTAGGAC | -0.00051
GAGGGATA | -0.145
AAGGGACC | 0.424
ACCCGTGG | -0.111
CCAAAGCA | 0.119
ACGGAAAC | -0.0771
CCCTGAGC | 0.236
CAGTGAAG | -0.0253
ATTGAACG | -0.0983
ACAGGGAG | -0.147
CCCCCCGC | -0.359
AACCGCGT | 0.0966

Sequence | PBM E-score
CGTAGATA | -0.0208
TAGGGATA | 0.134
CGGACGAC | -0.061
GCGAATAA | 0.18
ACAGAATA | 0.148
CCAAGATA | 0.00687
CTTGCGCC | -0.0573
AATTCGCG | 0.202
CGACAGCC | 0.026
TCCTGAAA | -0.0476
TAATATCA | 0.0975
AAATTCGT | 0.235
GGGCCCAA | 0.244
CTATACAA | -0.0419
AACAAATA | 0.247
AAGGACCT | 0.0061
CGGACGAA | 0.233
AATATTAA | 0.295
GAACAAAC | 0.323
AAAAGCGG | -0.12
ATAGTAGC | 0.25
GGTGGGAA | -0.0571
GTATCATA | 0.251
ACCCTAGA | 0.284
CGTCGAAA | 0.075

Sequence | PBM E-score
ACATCAAT | 0.079
AAGAATGT | 0.107
AATATAGT | 0.206
ATACCGGA | -0.222
AGCCCTGA | 0.0189
CCGCAGAA | 0.245
CAATAACA | 0.0577
AACAAATG | 0.0558
AACAATAC | 0.202
ACTCAGGC | 0.00622
CAGGGGCG | 0.252
AGTATATA | 0.327
GACATTGC | -0.0455
ACCTGTGC | -0.0445
GATCCAGA | 0.187
AAAGTTGC | 0.0327
CAATTTAC | 0.12
ACGTTGAC | -0.00444
AAAGGGTC | 0.318
ATGCTCGG | 0.117
AGTTCGAG | 0.223
CAACTCGA | 0.0207
TAAATAGA | -0.125
AAGTGATT | 0.0989
ACGGAAAA | 0.0488

Sequence | PBM E-score
ACAAGAGC | 0.0831
AGCGATCG | 0.24
ATATTAAC | 0.176
AGCACAAC | 0.0937
TATCCACA | 0.131
CGCATATC | 0.293
TATTGCAA | 0.253
CGGCGAAC | -0.0868
GCAACAGA | 0.0125
CTCACAAC | 0.206
CATGGTAC | 0.00349
CTACCACC | -0.166
TACCGCGA | 0.0041
ACAGGGAC | 0.339
GACAGGGA | 0.252
TACCCTCA | 0.00099
AATCCCTC | -0.0866
CAGCACGA | 0.0405
ATCATAAG | -0.085
CGTTCTCA | -0.0327
AGTGACTA | -0.133
ATGAGCAA | 0.121
CGGACCTC | -0.0835
AGGGACTA | 0.242
ATATCGAC | 0.255

Sequence | PBM E-score
GACAATAC | 0.232
ATGCGCGG | 0.121
GAAGGCAC | 0.0779
TCCTAAAA | -0.251
GGATAAAC | 0.133
TATAAATA | 0.255
AGTAGGTC | -0.219
ACAGGGTC | 0.402
TAACCGAA | -0.0477
CTATTAAA | 0.151
GTCAGGCA | -0.108
GGGCTGCA | 0.0573
CCCCAGAA | -0.0495
ATGTGCAC | 0.0387
CCTTTAAG | -0.0435
GCAGGGGA | -0.192
AACCAGGG | 0.176
CCCTGCAG | 0.26
ATAGTCGA | 0.264
